Source: PubChem BioAssay (NCATS)
Several values for one entry are separate records, joined by “and”; a condition that tells them apart may be missing. Equal values may be shown once. Records with an inconclusive call do not appear. Entries that show only a call come without a potency. Unmarked numbers belong to inactive results. Activity calls are given as the source filed them. The call rests on the fitted dose curve; in most records, active means well fitted curve in the direction sought with a large enough effect; inconclusive means small, poorly fitted or top-dose-only effect, or another doubt; inactive means no such curve, though single readings can be large; an effect the other way counts as inactive or inconclusive.

Columns and labels:
[1] = P-glycoprotein substrates identified in KB-8-5-11 adenocarcinoma cell line, qHTS therapeutic library screen (AID 1346987); further: nearly all actives have a fitted effect of over 65% in size
Summary of the method: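 Steps: plate 500 KB-8-5-11 cells/well in DMEM + 10% FCS (colchicine removed); pin compounds in dose-response; incubate 72 h, 37 degree C, 5% CO2; add CellTiter-Glo, 5 min; read luminescence.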

[2] = NS1 protein of Zika virus - qHTS assay to identify small molecule inhibitors in human HEK 293 cells (AID 1347053); further: nearly all actives have a fitted effect of over 55% in size
Summary of the method: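 HEK 293 cells pretreated with compound for 1 h, then infected with ZIKV MR766 (MOI 0.5) for 24 h at 37 C. NS1 detected by TR-FRET with two anti-NS1 antibodies; normalized to uninfected (0%) and infected (100%) wells.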

[3] = qHTS of pediatric cancer cell lines to identify multiple opportunities for drug repurposing: Primary screen for TC32 cells (AID 1347089); further: nearly all actives have a fitted effect of over 60% in size
Summary of the method: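 In the primary qHTS, MIPE compounds were tested at 11 concentrations (0.78 nM to 46 µM) and NPC compounds at 8 (0.59 nM to 46 µM) on TC32 cells for 48 h. CellTiter-Glo luminescence gave viability.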

[4] = qHTS of pediatric cancer cell lines to identify multiple opportunities for drug repurposing: Primary screen for A673 cells (AID 1347092); further: nearly all actives have a fitted effect of over 45% in size
Summary of the method: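 48 h compound exposure, A673, 500-1,000 cells/well, 37 degrees C/5% CO2. MIPE: 11-point, 0.78 nM-46 µM; NPC: 8-point, 0.59 nM-46 µM (final). Readout CellTiter-Glo luminescence after 15 min RT.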

[5] = qHTS of pediatric cancer cell lines to identify multiple opportunities for drug repurposing: Primary screen for SK-N-MC cells (AID 1347093)
Summary of the method: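 Metabolically active cells were quantified by ATP-dependent luminescence (CellTiter-Glo, 15 min at room temperature) following 48 h treatment. Cells had been plated at 500-1,000 per well and settled for 5 h beforehand.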

[6] = qHTS of pediatric cancer cell lines to identify multiple opportunities for drug repurposing: Primary screen for NB-EBc1 cells (AID 1347095)
Summary of the method: (§1)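 Phenotypic viability qHTS, 48 h compound exposure, CellTiter-Glo luminescence read-out; multi-concentration dosing so that potency and efficacy derive directly from the primary screen's curves.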

[7] = qHTS of pediatric cancer cell lines to identify multiple opportunities for drug repurposing: Primary screen for U-2 OS cells (AID 1347096); further: nearly all actives have a fitted effect of over 50% in size
Summary of the method: (§2)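 Cells (500-1,000/well) rested 5 h, then received compounds for 48 h; metabolically active cells were measured by CellTiter-Glo luminescence. Final concentrations spanned up to 46 µM (MIPE, 11-point) or 0.59 nM-46 µM (NPC, 8-point) in primary screens, 11-point in follow-ups.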

[8] = qHTS of pediatric cancer cell lines to identify multiple opportunities for drug repurposing: Primary screen for Saos-2 cells (AID 1347097); further: nearly all actives have a fitted effect of over 40% in size
Summary of the method: as §1

[9] = qHTS of pediatric cancer cell lines to identify multiple opportunities for drug repurposing: Primary screen for SK-N-SH cells (AID 1347098); further: nearly all actives have a fitted effect of over 65% in size
Summary of the method: as §2

[10] = qHTS of pediatric cancer cell lines to identify multiple opportunities for drug repurposing: Primary screen for NB1643 cells (AID 1347099); further: nearly all actives have a fitted effect of over 50% in size
Summary of the method: as §1

[11] = qHTS of pediatric cancer cell lines to identify multiple opportunities for drug repurposing: Primary screen for LAN-5 cells (AID 1347100)
Summary of the method: as §2

[12] = qHTS of pediatric cancer cell lines to identify multiple opportunities for drug repurposing: Primary screen for BT-12 cells (AID 1347101); further: nearly all actives have a fitted effect of over 25% in size
Summary of the method: as §2

[13] = qHTS of pediatric cancer cell lines to identify multiple opportunities for drug repurposing: Primary screen for Rh18 cells (AID 1347102); further: nearly all actives have a fitted effect of over 65% in size
Summary of the method: as §2

[14] = qHTS of pediatric cancer cell lines to identify multiple opportunities for drug repurposing: Primary screen for SJ-GBM2 cells (AID 1347091)
Summary of the method: (§3)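 Cell viability, CellTiter-Glo luminescence; 500-1,000 cells/well, 8- or 11-point titration, 48 h compound exposure at 37 degrees C, 5% CO2. Controls: DMSO neutral, bortezomib 2.3 µM final as positive.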

[15] = qHTS of pediatric cancer cell lines to identify multiple opportunities for drug repurposing: Primary screen for BT-37 cells (AID 1347094)
Summary of the method: as §1

[16] = qHTS of pediatric cancer cell lines to identify multiple opportunities for drug repurposing: Primary screen for DAOY cells (AID 1347090); further: nearly all actives have a fitted effect of over 55% in size
Summary of the method: as §3
Potency means the concentration at half of the fitted maximal effect.

SMILES	Potency [1]	Potency [2]	Potency [3]	Potency [4]	Potency [5]	Potency [6]	Potency [7]	Potency [8]	Potency [9]	Potency [10]	Potency [11]	Potency [12]	Potency [13]	Potency [14]	Potency [15]	Potency [16]
COc1ccc(CCC(=O)c2c(O)cc(O[C@@H]3O[C@H](CO)[C@@H](O)[C@H](O)[C@@H]3O[C@@H]3O[C@@H](C)[C@H](O)[C@@H](O)[C@@H]3O)cc2O)cc1O	inactive	inactive	inactive	9350 nM (active)	3320 nM (active)	inactive	inactive	inactive	13600 nM (active)	13200 nM (active)	inactive	inactive	inactive	–	–	–
C[C@H](NC(=O)Cc1cc(F)cc(F)c1)C(=O)N[C@H](C(=O)OC(C)(C)C)c1ccccc1	18700 nM (active)	inactive	inactive	–	14800 nM (active)	inactive	inactive	inactive	–	–	inactive	inactive	inactive	inactive	inactive	–
O=C(O)CCCCC(CCSCc1ccccc1)SCc1ccccc1 (stereo not drawn)	inactive	inactive	inactive	–	9350 nM (active)	inactive	inactive	–	–	10500 nM (active)	–	inactive	–	–	–	23500 nM (active)
CNC(=O)c1cccc(-c2ccc3c(N4CCOC[C@H]4C)nc(N4CCOC[C@H]4C)nc3n2)c1	66.2 nM (active)	inactive	523 nM (active)	148 nM (active)	14.8 nM (active)	132 nM (active)	–	833 nM (active)	–	–	4180 nM (active)	–	332 nM (active)	105 nM (active)	–	–
CC(=O)C1=C(O)C=C2Oc3c(C(C)=O)c(O)c(C)c(O)c3C2(C)C1=O (stereo not drawn)	inactive	inactive	inactive	187 nM (active)	–	–	inactive	1480 nM (active)	inactive	–	–	1720 nM (active)	inactive	–	–	inactive
C[C@H]1COc2c(N3CCN(C)CC3)c(F)cc3c(=O)c(C(=O)O)cn1c23	inactive	inactive	–	inactive	inactive	inactive	inactive	inactive	inactive	inactive	inactive	inactive	inactive	inactive	inactive	inactive
c1cncc(CN2CCC(n3ncc4c(N5CCOCC5)nc(-c5ccc6[nH]ccc6c5)nc43)CC2)c1	469 nM (active) and 2.31 µM (active)	14800 nM (active)	–	11800 nM (active)	7430 nM (active)	4690 nM (active)	inactive	–	19200 nM (active)	6620 nM (active)	14800 nM (active)	13700 nM (active)	5900 nM (active)	3320 nM (active)	7690 nM (active)	18700 nM (active)
Cc1cnc(Nc2ccc(CN3CCOCC3)cc2)nc1Nc1cccc(S(=O)(=O)NC(C)(C)C)c1	3.32 µM (active) and 1.84 µM (active)	33200 nM (active)	–	2960 nM (active)	833 nM (active)	2640 nM (active)	7430 nM (active)	3720 nM (active)	3040 nM (active)	3720 nM (active)	1320 nM (active)	9680 nM (active)	3720 nM (active)	2960 nM (active)	17200 nM (active)	4690 nM (active)
CC(=O)OC[C@@H]1O[C@@H](n2ccc(=O)[nH]c2=O)[C@H](OC(C)=O)[C@H]1OC(C)=O	inactive	inactive	inactive	–	inactive	inactive	inactive	–	–	–	–	inactive	inactive	–	inactive	inactive
CCNC(=O)Nc1ccc(-c2nc3c(c(N4CCOC[C@H]4C)n2)CCN(C2COC2)C3)cc1	1840 nM (active)	inactive	3300 nM (active)	1480 nM (active)	209 nM (active)	1180 nM (active)	–	4690 nM (active)	17100 nM (active)	–	–	–	–	743 nM (active)	1720 nM (active)	–
O=C1NC(=O)[C@@H](c2cn3c4c(cccc24)CCC3)[C@H]1c1c[nH]c2ccccc12	469 nM (active)	6620 nM (active)	2340 nM (active)	235 nM (active)	46.9 nM (active)	–	–	148 nM (active)	inactive	–	332 nM (active)	2170 nM (active)	inactive	83.3 nM (active)	2170 nM (active)	–
CCC[C@H]1C[C@H](C(=O)N[C@@H]([C@@H]2O[C@@H](SC)[C@@H](O)[C@@H](O)[C@@H]2O)[C@H](C)Cl)N(C)C1	inactive	inactive	–	inactive	inactive	inactive	inactive	inactive	inactive	inactive	inactive	inactive	inactive	inactive	inactive	inactive
CC(C)Oc1ccc(C(=O)N[C@H](CNC(=O)CN(C)C)Cc2ccc(-c3cn4cccc([C@H](C)O)c4n3)cc2)cc1Cl	26400 nM (active)	20900 nM (active)	370 nM (active)	148 nM (active)	148 nM (active)	–	inactive	332 nM (active)	15200 nM (active)	–	1050 nM (active)	1930 nM (active)	–	148 nM (active)	–	–
C[C@@H](Oc1ccc2[nH]nc(C=Cc3cnn(CCO)c3)c2c1)c1c(Cl)cncc1Cl	332 nM (active)	inactive	18600 nM (active)	18700 nM (active)	7430 nM (active)	93.5 nM (active)	inactive	–	681 nM (active)	–	4180 nM (active)	17200 nM (active)	5900 nM (active)	–	24300 nM (active)	–
CCCCCCCCCCCCCCCC(=O)OC[C@@H](NC(=O)C(Cl)Cl)[C@H](O)c1ccc([N+](=O)[O-])cc1	inactive	inactive	–	inactive	inactive	inactive	inactive	–	inactive	inactive	inactive	inactive	inactive	inactive	inactive	inactive
N[C@H]1CN(c2c(F)cc3c(=O)c(C(=O)O)cn(C4C[C@@H]4F)c3c2Cl)CC12CC2 (stereo partly drawn)	inactive	inactive	–	inactive	inactive	inactive	inactive	inactive	inactive	inactive	21100 nM (active)	inactive	inactive	inactive	inactive	inactive
O=C1NC(=O)C(=Cc2ccc3nccc(-c4ccncc4)c3c2)S1	418 nM (active)	743 nM (active)	–	187 nM (active)	16.6 nM (active)	118 nM (active)	1870 nM (active)	372 nM (active)	1360 nM (active)	1320 nM (active)	743 nM (active)	385 nM (active)	469 nM (active)	93.5 nM (active)	432 nM (active)	235 nM (active)
Cc1ccc(O)c(C(CCN(C(C)C)C(C)C)c2ccccc2)c1 (stereo not drawn)	inactive	inactive	inactive	inactive	–	inactive	inactive	inactive	inactive	inactive	inactive	inactive	inactive	–	–	inactive
O=C(C[C@@H]1CC=CCCC(=O)O[C@H](c2ccccc2)CNC1=O)NCc1ccc(Cl)cc1	inactive	inactive	inactive	inactive	–	inactive	inactive	–	inactive	inactive	inactive	inactive	inactive	–	inactive	inactive
Cn1cc(C=CC(=O)c2cccc(F)c2)cc1C=CC(=O)NO	inactive	inactive	inactive	9350 nM (active)	2960 nM (active)	–	inactive	–	24100 nM (active)	4690 nM (active)	–	inactive	inactive	inactive	inactive	–
CCOc1cc2c(c(F)c1OCC)C(=N)N(CC(=O)c1cc(N3CCOCC3)c(OC)c(C(C)(C)C)c1)C2	20900 nM (active)	inactive	inactive	9350 nM (active)	833 nM (active)	–	–	14800 nM (active)	–	4690 nM (active)	–	27300 nM (active)	–	23500 nM (active)	–	–
CN1C(C(=O)Nc2ccccn2)=C(O)c2sc(Cl)cc2S1(=O)=O	inactive	inactive	inactive	2960 nM (active)	4690 nM (active)	16600 nM (active)	inactive	–	9610 nM (active)	18700 nM (active)	–	inactive	–	–	–	–
CC[C@@]1([C@@H]2O[C@@H]([C@H]3O[C@@](O)(CO)[C@H](C)C[C@H]3C)C[C@H]2C)CC[C@H]([C@]2(C)CC[C@]3(C[C@H](O)[C@@H](C)[C@@H]([C@@H](C)[C@@H](OC)[C@H](C)C(=O)O)O3)O2)O1	911 nM (active)	1290 nM (active)	1610 nM (active)	162 nM (active)	–	182 nM (active)	–	–	10500 nM (active)	457 nM (active)	129 nM (active)	106 nM (active)	inactive	288 nM (active)	150 nM (active)	–
CCCCCCCCCCCCc1ccc(S(=O)(=O)Nc2nncs2)cc1	inactive	inactive	inactive	inactive	–	–	inactive	18700 nM (active)	–	inactive	inactive	inactive	inactive	–	inactive	inactive
C=C(C)[C@@H]1CC[C@]2(C)CC[C@]3(C)[C@H](CC[C@@H]4[C@@]5(C)CC[C@H](O)C(C)(C)[C@H]5CC[C@]43C)[C@@H]12	inactive	inactive	–	inactive	inactive	inactive	inactive	inactive	inactive	inactive	inactive	inactive	inactive	inactive	inactive	inactive
OCc1ccccc1O[C@@H]1O[C@H](CO)[C@H](O)[C@H](O)[C@H]1O	inactive	inactive	–	inactive	inactive	inactive	inactive	inactive	inactive	inactive	inactive	inactive	inactive	inactive	inactive	inactive
